ZTA DNA inh – blocks Epstein-Barr virus ZTA, an EBNA-1 counter-screen; P03206; ZTA-DNA binding, fluorescence polarization; inhibition, % at 11 µM; 0.15% of 320,000 active; AID 2234; in the data active means inhibition above about 33%
Target sequence (P03206 whole entry, looked up): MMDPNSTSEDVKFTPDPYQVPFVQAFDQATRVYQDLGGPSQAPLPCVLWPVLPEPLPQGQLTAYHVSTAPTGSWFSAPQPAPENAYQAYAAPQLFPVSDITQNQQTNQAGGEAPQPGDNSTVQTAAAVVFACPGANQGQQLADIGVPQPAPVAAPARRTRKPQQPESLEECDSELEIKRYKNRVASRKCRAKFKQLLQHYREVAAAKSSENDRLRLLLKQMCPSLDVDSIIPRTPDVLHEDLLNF
EBNA-1 inh – blocks EBNA-1 binding to DNA; EBNA-1 DNA binding, fluorescence polarization; inhibition, % at 14.8 µM; 0.34% of 300,000 active; AID 1950; in the data active means inhibition above about 28%
Keap1-Nrf2 PPI – inhibitors of human Keap1-Nrf2 protein-protein interaction; 0.15% of 340,000 active; Keap1 Kelch-Nrf2 peptide fluorescence polarization, 1536-well; Q14145; inhibition, % at 9.4 µM; in the data active means inhibition above about 12%;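 further: human Keap1 Kelch domain with fluorescein labeled Nrf2 9mer peptide probe; 0% = neutral control wells and 100% = peptide positive control; higher means more block of Keap1 binding to Nrf2 peptide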
LANA DNA inh – blocks KSHV LANA C-terminal domain binding to DNA. MBP-C-LANA/FAM-LBS DNA binding, fluorescence polarization. inhibition, % at 9 µM. 0.078% of 340,000 active;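 active means highest replicate inhibition at or above 60% at 9 µM, even if other replicates fall short; inactive means all replicates below 60% inhibition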;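 further: 0% = neutral control wells and 100% = 4 µM acridine orange control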
E coli Lon inh – E. coli protease La inhibition; P0A9M0; purified E. coli Lon protease, fluorescence polarization; inhibition, % at 7.94 µM; 0.42% of 360,000 active; AID 602123; in the data active means inhibition above about 13%, passing the limit was not always enough;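 further: 0% = enzyme with probe and DMSO and 100% = no enzyme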
Starred values were filed as active, the others as inactive; nt = no result shown; + = active, no number. Only some compounds are listed: those with a hit (about 0.85% of all), similar ones and a draw of the others.

SMILES	ZTA DNA inh	EBNA-1 inh	Keap1-Nrf2 PPI	LANA DNA inh	E coli Lon inh
Cc1ccc2c(c1)N(C(=O)CCC(=O)NC1CCC(C)CC1)CCO2 (centres undefined)	16	4	-2	-1	5
O=C(Nc1ccc2nc(-c3ccco3)c(-c3ccco3)nc2c1)N1CCCCCC1	41*	24	nt	nt	nt
Cc1cc(N)ccc1-n1c(C)ccc1C	55*	29*	1	-1	-12
O=C(NCCN1CCNC1=O)c1ccc2sc([C@@H]3O[C@H](CO)[C@H](O)[C@H](O)[C@H]3O)nc2c1	nt	nt	nt	nt	-4
CCn1c(CSc2nnc(-c3ccncc3)n2C)nc2cc(C(=O)O)ccc21	43*	30*	0	2	6
O=C(NCc1ccccn1)c1cccc(S(=O)(=O)Nc2ccccc2Cl)c1	6	nt	-3	-2	3
Cc1ccc2nc(N3CCN(c4ccccc4)CC3)c(C=O)c(=O)n2c1	-15	0	2	1	8
C=Cc1c(C)c2cc3[nH]c(cc4nc(cc5nc(cc1[nH]2)C(C)=C5CCC(=O)O)C(CCC(=O)O)=C4C)c(C)c3C=C	146*	96*	1	64*	1
CC(C)CC(=O)Nc1ccc(C(=O)COC(=O)C2CC(=O)N(Cc3ccccc3)C2)cc1 (centres undefined)	3	nt	1	1	-7
Nc1ccc(N2CCCCC2)c2nonc12	57*	-14	-6	0	0
CC(C)CNC(=O)NC(=O)COC(=O)c1cc(F)cc(F)c1	6	88*	-5	-1	2
O=S1(=O)CCN(C2CCCCCCC2)CC1	nt	nt	nt	nt	9
O=C(CN1C(=O)/C(=C\c2ccco2)SC1=S)Nc1ccc(O)cc1C(=O)O	28	5	-5	64*	-25
Cc1ccc(NS(=O)(=O)N2CCCCC2)cc1	nt	nt	0	-4	-3
CC(NC(=O)CN1C(=O)NC2(CCCCCC2)C1=O)c1ccccc1 (centres undefined)	1	nt	0	-1	5
Cc1ccccc1NC(=O)Nc1nc2ccc(S(C)(=O)=O)cc2s1	38*	155*	2	-1	-4
Cc1ccccc1C(=O)Nc1ccc(-c2nc3ccc(C(=O)c4ccccc4)cc3[nH]2)cc1	9	11	-5	2	1
CCCN(C)C1CN(Cc2cn(Cc3cccc(Cl)c3)nn2)S(=O)(=O)C1 (centres undefined)	nt	nt	nt	nt	-6
CCOc1ccc(N(CC(=O)N2CCCC2)S(=O)(=O)c2ccc(Cl)cc2)cc1	5	4	-2	0	-6
O=C(O)c1ccc(-n2cccc2/C=C2/SC(=O)N(CC(=O)N3CCCC3)C2=O)cc1	3	4	3	64*	-6
S=C1NCN(Cc2ccco2)CN1	-14	-5	-2	0	-1
O=C(NC(=S)Nc1ccc(NC(=O)c2cccs2)cc1)c1cc2ccccc2o1	26	69*	8	-6	-6
CC1CCCC(NC(=O)c2cccc(S(=O)(=O)N3CCOCC3)c2)C1C (centres undefined)	nt	nt	nt	nt	6
COC(=O)C(Cc1ccccc1)NC(=O)C(CC(C)C)NC(=O)OC(C)(C)C (centres undefined)	11	-3	4	1	6
Cc1onc(-c2ccccc2)c1C(=O)Nc1cccc2nsnc12	5	2	-6	116*	5
SMILES	ZTA DNA inh	EBNA-1 inh	Keap1-Nrf2 PPI	LANA DNA inh	E coli Lon inh
O=C(COC(=O)c1ccccc1Cl)Nc1ccc2[nH]c(=O)[nH]c2c1	19	-1	2	0	-2
O=C(c1ccccc1)c1ccc2nc(-c3ccc(NC(=O)c4ccccc4Br)cc3)[nH]c2c1	-2	45*	-1	0	-4
O=C1CCc2cc(S(=O)(=O)N3CCN(c4cccc(Cl)c4)CC3)ccc2N1	0	0	-1	-3	-12
O=C(CSCc1cnn(-c2ccccc2)c1-n1cccc1)NCc1cccnc1	8	1	2	80*	2
O=C1OCc2ccc(NC(=O)C3CC3)cc21	-4	8	2	84*	-1
C#CCn1c(=NC(=O)c2sc3ccccc3c2Cl)sc2cc(S(N)(=O)=O)ccc21	4	35*	-6	0	-5
COc1ccc(Br)c(C(=O)N(C)CC(=O)Nc2ccc(N3CCOCC3)cc2)c1	-9	-13	4	0	-5
COc1ccc2sc(N(CCCN(C)C)C(=O)c3ccc(S(=O)(=O)N4CCCc5ccccc54)cc3)nc2c1	-17	-16	-4	1	-5
Clc1cccc(CNc2ccn3nc(-c4ccccc4Cl)cc3n2)c1	nt	nt	nt	nt	10
O=C1c2cccc3c([N+](=O)[O-])ccc(c23)C(=O)N1O	8	-14	20*	3	43
CCCNc1c(F)c(F)c2c(C)c3ccccc3nc2c1F	6	4	4	2	60*
Cc1ccc(C=Nc2ccc(N(C)C)cc2)o1	+	+	-2	-3	0
Nc1ccc(-c2c3ccc(=O)cc-3oc3cc(O)ccc23)c(C(=O)O)c1	7	nt	-17	171*	-255
Cc1cc2ccccc2n1CCNC(=O)C(C)Oc1ccccc1 (centres undefined)	-1	-3	-4	1	24*
O=C(NCCOC(=O)c1ccc(C(=O)OCCNC(=O)c2cccnc2)s1)c1cccnc1	8	10	-4	0	1
Cc1ccc(NC(=O)CN2C(=O)NC3(CCCC3)C2=O)cc1S(=O)(=O)N1CCCCC1	1	nt	-3	1	-6
CC(C)(CS(=O)(=O)[O-])NC(=O)CC[N+](C)(C)CCO	15	5	-1	82*	-5
COc1cc(NC(=O)NS(=O)(=O)c2ccc(C)cc2)cc(OC)c1	10	6	-1	2	8
O=C(Nn1c(SCc2cccc([N+](=O)[O-])c2)nc2ccccc2c1=O)c1ccccc1	11	4	6	1	0

Screening results (PubChem BioAssay)
